# VDR inhibitor = vitamin D3 receptor (human) inhibition; Potency, µM, for inactives: max response, negative = inhibition, usual class: inhibitors; AID 504847; P11473; VDR-SRC2-3 peptide fluorescence polarization, 2 h; 400,000 tested, 0.93% active; note: potency is the fitted concentration of half-maximal effect; % is set by controls: 0 for no effect and ±100 for the full control effect
#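 VDR–SRC2-3 interaction, FP format. Cmpds 23 nl via pintool, brief spin, 2 h ambient incubation.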
# EPAC2 antag = EPAC2 (human) antagonism. EPAC2 GEF exchange of Rap1B-BODIPY-GDP, fluorescence. Potency, µM (highest dose often 114 µM), without a hit: at the highest dose activity, negative = inhibition, hits mostly inhibitors. 360,000 tested, 0.18% active; note: potency is the fitted concentration of half-maximal effect; % is set by controls: 0 for no effect and ±100 for the full control effect; nearly all actives have a fitted effect of over 45% in size
# EPAC1 antag = EPAC1 (human) antagonism. EPAC1 GEF assay, Rap1b-BODIPY-GDP exchange fluorescence. Potency, µM (doses to about 115 µM), without a hit: top-dose activity change, negative = inhibition, usual class: inhibitors. 360,000 tested, 0.14% active;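 note: potency is the fitted concentration of half-maximal effect; plate controls were vehicle for no effect and positive control for full effect; nearly all actives have a fitted effect of over 50% in size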
# Target sequence (O95398 whole entry, looked up): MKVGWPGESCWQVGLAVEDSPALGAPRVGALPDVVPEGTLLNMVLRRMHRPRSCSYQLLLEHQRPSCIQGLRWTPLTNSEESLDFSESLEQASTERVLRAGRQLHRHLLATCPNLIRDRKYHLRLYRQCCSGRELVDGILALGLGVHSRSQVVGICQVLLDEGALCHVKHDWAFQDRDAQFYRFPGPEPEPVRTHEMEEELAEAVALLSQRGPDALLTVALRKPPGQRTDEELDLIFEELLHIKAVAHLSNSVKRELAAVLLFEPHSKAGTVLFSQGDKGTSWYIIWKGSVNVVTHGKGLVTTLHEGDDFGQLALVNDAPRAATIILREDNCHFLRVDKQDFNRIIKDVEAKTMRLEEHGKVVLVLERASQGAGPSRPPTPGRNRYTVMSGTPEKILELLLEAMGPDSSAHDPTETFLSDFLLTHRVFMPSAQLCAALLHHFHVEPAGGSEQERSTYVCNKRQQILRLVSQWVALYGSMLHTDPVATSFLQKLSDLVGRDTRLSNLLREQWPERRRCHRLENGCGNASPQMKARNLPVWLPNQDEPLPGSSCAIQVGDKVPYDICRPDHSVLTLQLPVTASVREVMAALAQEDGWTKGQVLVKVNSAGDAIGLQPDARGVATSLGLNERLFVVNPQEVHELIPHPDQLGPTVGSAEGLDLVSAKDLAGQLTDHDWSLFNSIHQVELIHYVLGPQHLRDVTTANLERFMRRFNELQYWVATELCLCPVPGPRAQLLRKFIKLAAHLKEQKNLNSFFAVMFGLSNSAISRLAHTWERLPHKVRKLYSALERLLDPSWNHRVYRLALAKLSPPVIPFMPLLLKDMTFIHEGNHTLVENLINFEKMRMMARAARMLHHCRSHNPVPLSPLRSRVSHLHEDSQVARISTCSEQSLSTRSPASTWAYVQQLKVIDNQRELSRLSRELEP
# EPAC1 ag = activates human EPAC1 exchange factor. EPAC1 agonist qHTS, biochemical assay; response scale: 100% = response to 6.5 mM cAMP. Potency, µM (doses to about 154 µM), inactives show at the highest dose activation, usual class: activators. 360,000 tested, 0.073% active; note: potency is the fitted concentration of half-maximal effect; nearly all actives have a fitted effect of over 60% in size
#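 Nucleotide exchange assay: 100 nM EPAC1 with 250 nM Rap1B loaded with BODIPY-GDP and 50 uM GDP, room temperature. Fluorescence (480/540 nm) read every 5 min for 30 min; signal change normalized to 6.5 mM cAMP as full agonist.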
# USP1 inh = blocks the human USP1/UAF1 deubiquitinase complex. 390,000 tested, 0.23% active. Potency, µM (doses to about 57.1 µM), without a hit: at the top dose activity change, negative = inhibition, hits mostly inhibitors. recombinant USP1/UAF1, Ub-Rhodamine cleavage fluorescence. AID 743255. O94782; note: potency is the fitted concentration of half-maximal effect; % is set by controls: 0 for no effect and ±100 for the full control effect; nearly all actives have a fitted effect of over 60% in size
#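 USP1/UAF1 complex at 1 nM was preincubated with compound for 15 min at room temperature, then Ub-Rho substrate (150nM final) was added. Fluorescence (480/540 nm) was read kinetically, 6 reads every 60 seconds.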
# EPAC2 ag = agonists of human EPAC2 (RAPGEF4); EPAC2 activation, biochemical qHTS; response scale: 100% = 6.5 mM cAMP response; Potency, µM (series often up to 154 µM), inactives show at the top dose activation, most hits filed as activators; 360,000 tested, 0.079% active; note: potency is the fitted concentration of half-maximal effect; nearly all actives have a fitted effect of over 50% in size
#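 In this primary screen, activation is scored as increased exchange of BODIPY-GDP from Rap1B by 100 nM EPAC2, with 50 uM GDP as competitor. Signal is normalized to the 6.5 mM cAMP agonist control.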
# USP1 UbRho = validation of human USP1/UAF1 inhibitors; shares compounds with VDR inhibitor; Ub-Rhodamine cleavage, fluorescence kinetic read; Potency, µM (doses to about 114 µM), inactives show at the highest dose activity change, negative = inhibition, most hits filed as inhibitors; 50 tested, 50% active
# VDR inh confirm = confirmation of human vitamin D receptor inhibitors; VDR-coactivator inhibition assay, qHTS confirmation; Potency, µM, actives largely listed as inhibitors; shares compounds with VDR inhibitor; 840 tested, 89% active; note: potency is the fitted concentration of half-maximal effect
# VDR FP fluor = blocks human VDR-coactivator binding in fluorescein assay; shares compounds with VDR inhibitor; VDR-coactivator binding, fluorescein fluorescence polarization; Potency, µM (highest dose often 57.1 µM), for the others: at the highest dose activity change, negative = inhibition, most hits filed as inhibitors; 840 tested, 48% active; note: potency is the fitted concentration of half-maximal effect
# VDR bla reporter = confirmation of human vitamin D receptor inhibitors in reporter cells | Potency, µM (doses to about 46.1 µM), inactives show at the highest dose activity change, negative = inhibition, usual class: inhibitors | 840 tested, 23% active | shares compounds with VDR inhibitor | VDR beta-lactamase reporter cells, FRET ratio; cells co-treated with VDR agonist LG190178; note: potency is the fitted concentration of half-maximal effect; % is set by controls: 0 for no effect and ±100 for the full control effect
# VDR cytotox = cell toxicity, VDR inhibitor hit counter-screen; shares compounds with VDR inhibitor; cytotoxicity counter-screen, cell viability, qHTS; Potency, µM (titrated, usually from 48.3 µM), for the others: at the highest dose activity change, negative = cytotoxicity, hits mostly cytotoxic; 840 tested, 18% active; AID 602204;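 note: potency is the fitted concentration of half-maximal effect; plate controls were DMSO for no effect and high-concentration cycloheximide for full effect; nearly all actives have a fitted effect of over 75% in size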
# The depositor's hits bear a star; u = inconclusive; x = no result given. Sampled rows, rich in hits. Any-hit rate of the full collection: about 1.2%. Calls come from the whole dose curve; as a rule, active = well fitted curve in the direction sought with a large enough effect; inconclusive = small, poorly fitted or top-dose-only effect, or another doubt; inactive = no such curve, though single readings can be large; an effect the other way counts as inactive or inconclusive.
SMILES,VDR inhibitor,EPAC2 antag,EPAC1 antag,EPAC1 ag,USP1 inh,EPAC2 ag,VDR inh confirm,VDR FP fluor,VDR bla reporter,VDR cytotox,others
Cc1ccccc1CS(=O)(=O)c1nnc([C@H](Cc2ccccc2)NC(=O)OC(C)(C)C)o1,20µM*,-11%,-13%,14%,-11%,3%,6*,3.5µM*,u,u,
O=C1/C(=C/c2ccccn2)COc2ccccc21,u,-13%,-6%,-9%,-5%,-11%,13*,22µM*,u,-19%,
Cc1ccc(/C=C2/SC(=O)NC2=S)o1,35µM*,-23%,u,24%,-27%,9%,24*,22µM*,27%,-23%,
CCOC(=O)/C(=C\c1ccc(Cl)cc1)c1nc2sc(C)c(C)c2c(=O)[nH]1,25µM*,-1%,-4%,-10%,-21%,-14%,5.3*,u,u,15µM*,
COc1cccc(/C=C/C(=O)c2cccc([N+](=O)[O-])c2)c1OC,8.9µM*,-11%,u,8%,-33%,20%,3.8*,3.2µM*,u,u,
COc1cccc(Cn2c(=O)c(-c3ccc(Cl)cc3)nc3cncnc32)c1,0%,x,x,x,x,x,x,x,x,x,
O=C(Nc1cccc(Cl)c1Cl)Nn1cnnc1,-15%,1%,8%,8%,-12%,9%,x,x,x,x,
COC(=O)C1=C[C@@H](C(=O)OC)C2C3=C(C(=O)[C@]2(CC(C)C)NC(=O)c2ccccc2)[C@H](C)n2c(=O)n(C)c(=O)n2[C@@H]3C1 (stereo partly specified),-15%,x,x,x,x,x,x,x,x,x,
COc1cccc(C(=O)NCCSc2c(-c3ccc(F)cc3)[nH]c3ccccc23)c1OC,-22%,x,x,x,u,x,x,x,x,x,
Cc1ccc2nc(/C(C#N)=C\c3ccc([N+](=O)[O-])o3)[nH]c2c1,22%,19%,10%,-7%,-23%,3%,x,x,x,x,
CCOC(=O)c1ccccc1NC(=O)CCc1c(C)nc2ncnn2c1C,-10%,x,x,x,-13%,x,x,x,x,x,
CC(Cl)OC(=O)Nc1cccc2cccnc12 (stereo unspecified),5%,x,x,x,x,x,x,x,x,x,
COc1cc(C=C2CN(C)C(=O)C2=O)ccc1O,x,-9%,-26%,-9%,-25%,4%,x,x,x,x,
O=C(Oc1oc(-c2ccco2)nc1C=Nc1ccccc1)c1ccoc1,50µM*,-1%,3%,7%,-4%,8%,u,u,u,u,
[O-]/[N+](=C\c1ccncc1)c1ccc(Br)cc1,45µM*,-1%,-4%,1%,-7%,0%,9.5*,u,6%,2%,
O=[N+]([O-])c1c(Nc2ccc(O)cc2)cc(Cl)c2nonc12,u,5%,-13%,-3%,u,-7%,2.5*,2µM*,u,9.5µM*,
CC(C)(CO)C(O)C(=O)NCCCC(=O)O (stereo unspecified),1%,x,x,x,x,x,x,x,x,x,
COc1ccc2c(c1)c1c(c(=O)n(Cc3ccccc3)c(=O)n1Cc1cccc(Cl)c1)n2C,4%,x,x,x,-9%,x,x,x,x,x,
Nc1cccc2c1C(=O)N(C(=O)/C=C/c1cccc(Br)c1)C2=O,40µM*,-25%,u,9%,u,3%,9.5*,4.5µM*,-20%,15%,
CC(C)(C)C1C/C(=C/c2ccccn2)C(=O)/C(=C/c2ccccn2)C1 (stereo unspecified),u,-11%,-17%,2%,-30%,-9%,2.5*,2µM*,1µM*,12µM*,
Nc1ccccc1S(=O)(=O)Nc1cccc2cccnc12,-6%,x,x,x,x,x,x,x,x,x,
CCCCNC(=O)CSc1nc2nc(C)c(Cc3ccccc3C)c(C)n2n1,-2%,x,x,x,-9%,x,x,x,x,x,
Cc1ccc(O)c(NC(=O)CCS(=O)(=O)c2nc(-c3cccs3)cc(C(F)(F)F)n2)c1,20µM*,x,x,x,u,x,4.5*,7.9µM*,u,u,
N[C@@H](Cc1cc(-c2ccc(Cl)cc2Cl)cc(CP(=O)(O)O)c1O)C(=O)O,45µM*,x,x,x,x,x,x,x,x,x,USP1 UbRho=42µM*
COc1ccc(NC(=O)Cn2c(=O)n(Cc3ccccc3Cl)c(=O)c3cc(OC)c(OC)cc32)cc1OC,-5%,x,x,x,-6%,x,x,x,x,x,
SMILES,VDR inhibitor,EPAC2 antag,EPAC1 antag,EPAC1 ag,USP1 inh,EPAC2 ag,VDR inh confirm,VDR FP fluor,VDR bla reporter,VDR cytotox,others
COc1ccc(-c2ccc(C)cc2)cc1C1C2C=CCC(C)C2C(=O)N1Cc1ccccc1 (stereo unspecified),-7%,x,x,x,x,x,x,x,x,x,
CC(O)C#C[Si](C)(C)c1ccccc1 (stereo unspecified),-3%,x,x,x,x,x,x,x,x,x,
CCCc1nnc(NC(=O)c2cc(=O)c3ccccc3o2)s1,7%,x,x,x,-6%,x,x,x,x,x,
C[C@H](NC(=O)Cc1cc(F)cc(F)c1)C(=O)N[C@@H](C(=O)OC(C)(C)C)c1ccccc1,-1%,x,x,x,x,x,x,x,x,x,
CCOC(=O)N1C(=O)[C@@](CC)(c2ccccc2)N1C(=O)OCC,79µM*,10%,-4%,-7%,u,8%,21*,-23%,5%,u,
CC(C)c1ccc(NC(=O)C2(C)Cc3ccccc3C(=O)O2)cc1 (stereo unspecified),17%,x,x,x,-20%,x,x,x,x,x,
COc1ccc(/C=C2/C(=O)N(c3c(F)c(F)c(F)c(F)c3F)N=C2C)cc1,50µM*,8%,-7%,2%,-20%,0%,u,18µM*,15%,22%,

# Source: PubChem BioAssay
